In ChEMBL document CHEMBL3433997, “St. Jude Leishmania screening dataset” (2016):

Experiments:
Format in all cases: functional
[1] = target: Solute carrier family 2, facilitated glucose transporter member 1 (Homo sapiens) (UniProt P11166); test: ST_JUDE_LEISH: Cytotoxicity at 2uM final concentration against transgenic Leishmania Mexicana promastigotes LmGLUT1 that are glucose transport deficient and complemented with the human glucose transporter GLUT1. Activity is measured by DNA content using SYBR green in vitro
[2] = target: Hexose transporter 1 (Plasmodium falciparum) (UniProt O97467); test: ST_JUDE_LEISH: Cytotoxicity at 2uM final concentration against transgenic Leishmania Mexicana promastigotes LmPfHT that are glucose transport deficient and complemented with the Plasmodium falciparum hexose transporter. Activity is measured by DNA content using SYBR green in vitro
[3] = target: Glucose transporter (Leishmania mexicana) (UniProt O61059); test: ST_JUDE_LEISH: Cytotoxicity at 2uM final concentration against transgenic Leishmania Mexicana promastigotes LmGT2 that are glucose transport deficient and complemented with the L. Mexicana glucose transporter 2. Activity is measured by DNA content using SYBR green in vitro

Sequence of Solute carrier family 2, facilitated glucose transporter member 1 (Homo sapiens) (P11166 whole entry): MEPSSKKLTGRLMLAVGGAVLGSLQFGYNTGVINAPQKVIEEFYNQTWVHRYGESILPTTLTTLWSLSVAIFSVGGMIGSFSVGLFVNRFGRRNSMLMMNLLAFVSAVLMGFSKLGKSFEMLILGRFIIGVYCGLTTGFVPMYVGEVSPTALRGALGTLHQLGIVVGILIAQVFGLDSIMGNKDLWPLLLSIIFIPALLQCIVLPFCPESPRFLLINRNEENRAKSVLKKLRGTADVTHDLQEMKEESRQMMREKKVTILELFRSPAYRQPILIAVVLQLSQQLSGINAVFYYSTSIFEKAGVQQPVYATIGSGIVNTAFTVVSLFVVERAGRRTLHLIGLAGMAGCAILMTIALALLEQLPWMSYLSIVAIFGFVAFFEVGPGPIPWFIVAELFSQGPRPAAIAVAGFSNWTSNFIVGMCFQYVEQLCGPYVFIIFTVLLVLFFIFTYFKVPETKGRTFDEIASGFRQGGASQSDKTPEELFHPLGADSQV

Q: With `Cc1cc(-c2ccc(CNCc3ccc(F)cc3)cc2)ccc1S(=O)(=O)NCCN1CCCC1` as the molecule, how does the inhibition [1] read?
A: 66.4%

Q: And the inhibition [2]?
A: 41.4%

Q: And the inhibition [3]?
A: -2.93%

Q: With `Oc1ccc(Cl)cc1CN1CCCC(COC(c2ccc(F)cc2)c2ccc(F)cc2)C1` (configuration not stated) as the molecule, how does the inhibition [1] read?
A: 0.85%

Q: What about the inhibition [2] of the same molecule?
A: 1.7%

Q: What about the inhibition [3] of the same molecule?
A: -2.44%

Q: For `N#Cc1cccc(C(=O)Nc2cccc(-c3ccc(C(=O)Nc4cccnc4)cc3)c2)c1`, which inhibition [1] is on record?
A: 4.01%

Q: What about the inhibition [2] of the same molecule?
A: 2.59%

Q: What about the inhibition [3] of the same molecule?
A: 1.36%

Q: With `NC(=O)c1ccccc1OCC(=O)Nc1cccc(-c2ccc(-c3nc4ccccc4[nH]3)cc2)c1` as the molecule, how does the inhibition [1] read?
A: 8.01%

Q: What about the inhibition [2] of the same molecule?
A: 6.11%

Q: And the inhibition [3]?
A: 2.43%
